The supplement of paper PMC12024529

Test system: HEK293 WT BDD-FVIII-Gluc
Test: secreted FVIII-Gluc luciferase Z-score vs DMSO control; higher = more FVIII-Gluc secretion
Conditions: 5 µM
Procedure: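 Natural plant-compound library (480 compounds, ST catalogue IDs) screened on HEK293 cells stably expressing WT BDD-FVIII-Gaussia luciferase fusion at 5 µM. Secreted Gluc activity in the medium is given as a Z-score relative to DMSO controls.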

| SMILES | secreted FVIII-Gluc luciferase Z-score |
| --- | --- |
| O=c1ccn([C@H]2C[C@H](O)[C@@H](CO)O2)c(=O)[nH]1 | 0.515 |
| COc1ccc([C@@H]2CC(=O)c3c(O)cc(O)cc3O2)cc1O | 0.825 |
| C[C@@H]1C(=O)O[C@H]2[C@@H](O)[C@@]34[C@H]5CC(C(C)(C)C)[C@]36[C@@H](OC(=O)[C@@H]6O)O[C@@]4(C(=O)O5)[C@@]12O (some centres undefined) | 0.119 |
| CC/C=C\C/C=C\C/C=C\CCCCCCCC(=O)O | 0.636 |
| CC(C)CC(NC(=O)C(NC(=O)NC(Cc1ccccc1)C(=O)O)C1CCN=C(N)N1)C(=O)NC(C=O)Cc1ccccc1 (centres undefined) | 0.979 |
| COc1cc2c(cc1OC)C(=O)N(C)CC2 | 0.547 |
| COC1C(O)C(O)C(O)C(O)C1O (centres undefined) | 0.358 |
| COc1cc([C@@H]2c3cc4c(cc3C(OC3OC5COC(C)OC5C(O)C3O)C3COC(=O)[C@@H]32)OCO4)cc(OC)c1O (some centres undefined) | -6.37 |
| Cc1cc2c(C(C)C)c(O)c(O)c3c2c(c1-c1c(C)cc2c(C(C)C)c(O)c(O)c4c2c1OC4N)OC3N (centres undefined) | -0.0294 |
| Cc1cc(=O)cc2oc3cc(N)c(-c4c(C)cc(O)cc4O)c(C)c3nc1-2 | -0.31 |
| Oc1cc2c(cc1O)[C@H]1c3ccc(O)c(O)c3OC[C@@]1(O)C2 | 0.368 |
| OCC1(O)OC[C@H](O)[C@@H](O)[C@@H]1O (some centres undefined) | 0.437 |
| C=C1CCC2C(C)(CO)C(O)CCC2(C)C1C/C=C1\C(=O)OCC1O (centres undefined) | -1.01 |
| CC1=C(C/C=C(\C)CCCC(C)CCCC(C)CCCC(C)C)C(=O)c2ccccc2C1=O (centres undefined) | 0.33 |
| O=c1cc(-c2cccc(O)c2O)oc2ccccc12 | -0.852 |
| CC(C)C1=CC2=CCC3C(C)(C(=O)O)CCC[C@]3(C)C2CC1 (some centres undefined) | 0.107 |
| O=C(/C=C/c1ccc(O)c(O)c1)O[C@@H]1CC(O)(C(=O)O)CC(O)C1O (some centres undefined) | 0.588 |
| O=c1cc(-c2ccccc2)oc2cccc(O)c12 | -0.455 |
| C=C1CCC2OC2(C)CCC2C1CC2(C)C (centres undefined) | 0.146 |
| O=c1ccc2cc3ccoc3cc2o1 | -0.26 |

| SMILES | secreted FVIII-Gluc luciferase Z-score |
| --- | --- |
| CC1(C)[C@@H]2CC[C@@]1(C)C(=O)C2 | 0.363 |
| OCC1OC(n2cnc3cncnc32)C(O)C1O (centres undefined) | -0.247 |
| COC(=O)[C@@H]1[C@H]2C[C@H]3c4[nH]c5ccccc5c4CCN3C[C@@H]2CC[C@@H]1O | 0.00333 |
| O=C1CC(c2ccc(O)cc2)Oc2cc(O)cc(O)c21 (centres undefined) | -0.524 |
| COc1cccc(-c2oc3ccccc3c(=O)c2O)c1 | 0.776 |
| CC(C=CC1=C(C)CCCC1(C)C)=CC=CC(C)=CCO | 0.89 |
| O=c1cc(-c2ccc(O)cc2)oc2cc(O)cc(O)c12 | 0.864 |
| C[S+]([O-])CCC(N)C(=O)O (centres undefined) | 1.1 |
| COc1ccccc1-c1oc2ccccc2c(=O)c1O | -0.65 |
| CC(C)CC(N)C(=O)O (centres undefined) | 0.117 |
| COc1cc2ccc(=O)oc2cc1O | 0.0462 |
| C=C1CCC2C(C)(CC[C@@H](O)C2(C)C)C1COc1ccc2ccc(=O)oc2c1 (some centres undefined) | 0.344 |
| N[C@@H](CSCC(=O)O)C(=O)O | 0.103 |
| CC(C)=CCC/C(C)=C/CC/C(C)=C/CO | 0.255 |
| COc1cc2oc(-c3ccccc3)cc(=O)c2cc1O | 0.564 |
| COc1cn(C2OC(CO)C(O)C2O)c(=O)[nH]c1=O (centres undefined) | -0.271 |
| COc1c2occc2cc2ccc(=O)oc12 | 0.821 |
| OCc1ccccc1O[C@@H]1O[C@H](CO)[C@@H](O)[C@H](O)[C@H]1O | 0.752 |
| COc1cccc2oc(-c3ccc(O)cc3)cc(=O)c12 | 1.3 |
